An excerpt weighted towards active compounds, which were near 3.7% of everything screened.
Anthrax LF inh2: inhibitors of Bacillus anthracis lethal factor protease | P15917 | multiplex microsphere protease cleavage assay, LF | inhibition, % at 10 µM | 0.12% of 360,000 active; note: plate controls were buffer without enzyme for full effect and enzyme alone for no effect
MazEF act: MazEF (E. coli) toxin RNase activation; P0AE70; activation, % at 20 µM; 0.32% of 350,000 active; AID 504720; FAM/BHQ RNA-DNA oligo cleavage fluorescence, 5 h; in the data active = activation above about 50%
Target sequence (P0AE70 whole entry, looked up): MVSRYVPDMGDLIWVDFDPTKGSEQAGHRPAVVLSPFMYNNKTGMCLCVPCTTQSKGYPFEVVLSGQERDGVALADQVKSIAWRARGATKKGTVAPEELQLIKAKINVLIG
BoNT F protease: blocks Botulinum neurotoxin F light chain protease; Multiplex microsphere protease cleavage assay, flow cytometry; inhibition, % at 10 µM; 0.22% of 360,000 active; AID 588497; in the data active = inhibition above about 35%, passing the limit was not always enough; inconclusive = no clear call, values can overlap the other calls; note: plate controls were buffer without enzyme for full effect and enzyme alone for no effect
Autofluor counter: flagged as autofluorescent in microsphere protease counterscreen | compound autofluorescence counterscreen, microsphere flow cytometry; stronger effect = higher value | fluorescence intensity (test concentration not listed) | AID 624483 | 3.1% of 360,000 active; in the data active = fluorescence intensity above about 16000; inconclusive = no clear call, values can overlap the other calls
BoNT-A LC inh2: blocks Botulinum neurotoxin A light chain protease; multiplex microsphere protease substrate cleavage, flow cytometry; inhibition, % at 10 µM; 0.17% of 360,000 active; note: plate controls were buffer without enzyme for full effect and enzyme alone for no effect
BoNTA LC inh 2: blocks botulinum neurotoxin A light chain protease | inhibition, % at 10 µM | AID 602325 | 10% of 150 active | multiplex microsphere protease cleavage assay, flow cytometry | shares compounds with BoNT-A LC inh2; in the data active = inhibition above about 24%
LF protease CP2: blocks anthrax lethal factor protease. shares compounds with BoNT-A LC inh2. 7% of 150 active. multiplex microsphere protease cleavage assay. inhibition, % at 10 µM; in the data active = inhibition above about 25%
BoNTF LC inh 2: inhibitors of botulinum neurotoxin F light chain protease | shares compounds with BoNT-A LC inh2 | AID 602336 | inhibition, % at 10 µM | 7% of 150 active | multiplex microsphere protease cleavage assay, flow cytometry; in the data active = inhibition above about 25%
The depositor's hits bear a star; ? = inconclusive; / = not tested or not shown. Cut-off read from the data, not from the text of the source, unless noted: active = inhibition above about 30%; inconclusive = no clear call, values can overlap the other calls; inactive = below that.

SMILES | Anthrax LF inh2 | MazEF act | BoNT F protease | Autofluor counter | BoNT-A LC inh2 | BoNTA LC inh 2 | LF protease CP2 | BoNTF LC inh 2
COc1ccc2cc(C3=CC(=O)CC(C)(C)C3=O)ccc2c1 | 32.1* | -20.0 | 22.0 | 3419 | 26.5 | 8.6 | 5.7 | 3.5
CCOc1ccc(N(C(=O)c2ccc3c(c2)OCO3)C2C=CS(=O)(=O)C2)cc1 (stereo not given) | -0.3 | 3.6 | 6.1 | 5247 | 1.4 | / | / | /
Cc1cc(NCCN2CCOCC2)n2nc(C)c(-c3ccccc3)c2n1 | -3.9 | 12.7 | -27.5 | 4901 | -0.1 | / | / | /
O=C(COc1ccccc1)OCC(=O)c1c[nH]c2ccccc12 | -5.1 | 7.1 | 0.0 | 2839 | 0.4 | 0.8 | 0.9 | 3.2
Cc1cc2cc(CNC(=O)c3ccc(S(=O)(=O)N(C)C)cc3)ccc2n1C | -63.6 | -12.6 | -66.1 | 1889 | 81.6* | 8.7 | 8.7 | 17.9
Cc1cc2cc(CNC(=O)Nc3cccc(Cl)c3)ccc2n1C | -137.0 | 2.8 | -140.3 | 1277 | 48.4* | 8.1 | 8.9 | 10.2
Cc1cccc(C(=O)NNC2=CC(=O)CC(C)(C)C2)c1O | 4.8 | -10.5 | 2.8 | 3769 | -0.6 | / | / | /
CC(C)(C)N=C1NN=C(c2ccc(S(=O)(=O)N3CCCCC3)cc2)CS1 | -1.4 | -9.2 | -9.5 | ? | -6.2 | / | / | /
Cc1cc(C)c(S(=O)(=O)NCc2ccc3c(c2)cc(C)n3C)c(C)c1 | -36.1 | 11.7 | -79.4 | 1929 | 77.5* | 5.0 | 1.0 | -7.7
CCN(CC)c1ccc2cc(S(=O)(=O)c3ccc(C)cc3)c(=O)oc2c1 | 15.0 | -250.3 | -5.3 | 2271 | 23.9 | 5.2 | 4.9 | 1.9
Cc1cc2cc(CNS(=O)(=O)c3ccc4ccccc4c3)ccc2n1C | -89.1 | 3.5 | -108.3 | 2284 | 47.2* | 19.7 | 6.4 | -26.9
C[C@H]1CCC(=O)N([C@H](CN=[N+]=[N-])Cc2ccccc2)CC1 | -0.8 | 1.4 | 1.0 | 2894 | 0.2 | / | / | /
Cn1ccc2c(-c3ccc(F)cc3F)cc3c(c21)C1CCC3C1 (stereo not given) | 7.2 | / | -12.3 | 4959 | 15.6 | 1.6 | -2.4 | -9.5
Cc1ccc(-c2nnc3c4ccccc4c(C)nn23)cc1S(=O)(=O)N1CCN(CCO)CC1 | -2.9 | 10.7 | -9.4 | 3215 | -0.5 | / | / | /
CC1=CC(C)(C)NC(=S)N1C(C)c1ccccc1 (stereo not given) | -2.2 | -5.4 | 7.7 | 3715 | 0.4 | / | / | /
COc1ccc(OS(=O)(=O)c2ccc(N3C(=O)CCC3=O)cc2)cc1 | -17.0 | 1.9 | -5.3 | 3689 | 0.0 | / | / | /
COc1ccccc1N1CCN(c2ccc3c(c2)S(=O)(=O)c2cccc(C(=O)NCc4ccc(F)cc4)c2C3=O)CC1 | -4.4 | -0.8 | -5.3 | 3973 | 0.6 | 0.8 | -1.8 | -4.7
CCc1cc2c(SCC(=O)c3ccccc3)ncnc2s1 | -4.9 | -8.4 | -14.1 | 3179 | -0.6 | / | / | /
COc1cc2c(C#N)c(N3CCOCC3)nc(N)c2c(N)n1 | -1.3 | 19.6 | -3.4 | 3240 | 0.0 | / | / | /
COC(=O)c1c(C)oc2ccc(N(C(C)=O)S(=O)(=O)c3ccccc3)cc12 | -3.1 | 6.2 | 3.1 | 4204 | 1.9 | / | / | /
CC(C)Cc1ccc(C(C)C(=O)OCC(=O)c2c[nH]c3ccccc23)cc1 (stereo not given) | -0.9 | -22.7 | 2.6 | 11396 | -0.1 | 1.9 | -1.4 | 5.8
Cn1ccc2c(-c3cccc4ccccc34)cc3c(c21)C1CCC3C1 (stereo not given) | -13.3 | / | 2.6 | 4492 | 0.0 | 1.2 | -2.8 | -2.8
O=C(NCc1ccc(OC(F)(F)F)cc1)c1cccc2c1C(=O)c1ccc(N3CCC(Cc4ccccc4)CC3)cc1S2(=O)=O | 21.1 | -401.0 | 11.0 | 4518 | 12.8 | 7.4 | 5.6 | 14.9
O=C(OCC(=O)c1c[nH]c2ccccc12)c1cc(Br)ccc1O | -1.1 | -11.1 | -2.4 | 3144 | 0.6 | 2.1 | -0.8 | 8.2
Clc1ccc(-c2nnc3sc(-c4ccc(Br)o4)nn23)c(Cl)c1 | -4.7 | -62.9 | -1.2 | 2428 | 0.9 | / | / | /
SMILES | Anthrax LF inh2 | MazEF act | BoNT F protease | Autofluor counter | BoNT-A LC inh2 | BoNTA LC inh 2 | LF protease CP2 | BoNTF LC inh 2
Cc1cc2cc(CNC(=O)c3ccc(S(=O)(=O)N4CCCCC4)cc3)ccc2[nH]1 | -64.2 | -0.1 | -86.6 | 3901 | 44.3* | 10.2 | 8.4 | 11.3
O=C(Cc1cccs1)N1CCN(S(=O)(=O)c2ccc(Cl)c(C(F)(F)F)c2)CC1 | -10.8 | -6.8 | -8.9 | 2899 | 0.1 | / | / | /
COc1ccc(NC(=O)c2cc(S(=O)(=O)N3CCCC3)ccc2C)cn1 | 44.9* | -6.4 | 73.3* | 2946 | 11.7 | 1.2 | -2.1 | -1.2
CC(=O)Nc1ccc(S(=O)(=O)NCc2ccc3c(c2)cc(C)n3C)cc1 | -115.1 | -2.3 | -112.1 | 1283 | 71.8* | 18.9 | 22.7 | -6.6
Cc1cc2cc(CNC(=O)c3ccc(S(=O)(=O)N4CCOCC4)cc3)ccc2n1C | -76.4 | -7.7 | -92.2 | 1461 | 80.7* | 6.2 | 4.1 | 7.7
COc1ccc(C(=O)OCC(=O)c2c[nH]c3ccccc23)cc1OC | 39.2* | 4.5 | -11.4 | 5543 | 36.9* | 27.7* | 3.3 | -10.7
Cn1ccc2c(-c3cncc4ccccc34)cc3c(c21)C1CCC3C1 (stereo not given) | 29.6* | / | -0.2 | 3532 | 47.6* | 10.1 | 9.6 | 4.0
COc1ccc(C2CC(=O)N(CC(=O)NCC3CCCO3)c3ccccc3S2)cc1 (stereo not given) | 1.2 | 3.4 | -2.0 | 2020 | 0.1 | / | / | /
Cc1cc(C(=O)NC(=S)Nc2cccc(NC(=O)C(C)C)c2)ccc1[N+](=O)[O-] | -1.3 | 6.7 | -5.6 | 1930 | -0.9 | / | / | /
CC(C)(C)OC(=O)N(CCc1ccccc1)Cc1ccccc1OCc1ccc(NC(=O)C2CCCC2)cc1 | 4.2 | 0.2 | -3.4 | 3987 | 0.1 | / | / | /
Cn1ccc2c(-c3cccnc3)cc3c(c21)C1CCC3C1 (stereo not given) | 4.2 | / | 1.5 | 5938 | 0.8 | 1.7 | 0.4 | 9.6
CCc1ccc(/C=N/NC(=O)Cc2ccc(OC)c(OC)c2)s1 | 2.3 | 8.7 | -9.2 | 6352 | -0.9 | / | / | /
Cc1nn(-c2ccccc2)c2c1C1(C(=O)N(C)c3ccccc31)C(C#N)=C(N)O2 (stereo not given) | -5.9 | -1.4 | -0.8 | 9741 | 0.5 | / | / | /
CC(C)[C@H](NC(N)=O)C(=O)NCCc1ccc(Cl)cc1 | -1.1 | -4.4 | 1.5 | 3212 | -0.1 | / | / | /
CC(=O)Nc1ccc(C(=O)/C=C/c2ccco2)cc1 | -5.5 | 5.0 | -16.7 | 2568 | 0.7 | / | / | /
CCC(C)(C)NC(=O)CN(C(=O)CNS(=O)(=O)c1ccc(F)cc1)c1ccc2c(c1)OCCO2 | -4.8 | 1.5 | -2.3 | 4641 | -0.7 | / | / | /
Cc1ccc(C(=O)OCC(=O)c2c[nH]c3ccccc23)cc1 | 1.0 | 5.6 | -6.2 | 2547 | 0.5 | 4.1 | 3.3 | 14.4
NS(=O)(=O)c1ccc(N/N=C/c2ccccc2C(=O)O)c([N+](=O)[O-])c1 | 0.9 | 6.5 | -0.8 | 3365 | -1.3 | / | / | /
Cc1cc(C(=O)NCc2csc(-c3ccccc3)n2)no1 | -2.6 | 0.1 | 4.7 | 6320 | -3.0 | / | / | /
COc1ccc(-c2oc3c(OC)c(OC)c(OC)c(O)c3c(=O)c2OC)cc1OC | 33.8* | 1.9 | 11.0 | 4692 | 38.6* | 16.7 | 19.0 | 18.8

Screening data from PubChem BioAssay.
